Assay results from PubChem BioAssay (NCATS).
Results filed as inconclusive are left out. Calls of active or inactive are those of the source. The call rests on the fitted dose curve; in most records, active means well fitted curve in the direction sought with a large enough effect; inconclusive means small, poorly fitted or top-dose-only effect, or another doubt; inactive means no such curve, though single readings can be large; an effect the other way counts as inactive or inconclusive.

Assays:
[1] = Quantitative High-Throughput drug screen in 47 multiple myeloma cell lines against the NCATS MIPE library collection: KMM1_JCRB cell viability assay (AID 1918960); further: nearly all actives have a fitted effect of over 30% in size
Procedure, shortened: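 Myeloma cells, 500 per well, were exposed to MIPE 4.0 drugs by pin transfer for 48 h at 37 °C, 5% CO2. Viability was read as ATP luminescence with CellTiter-Glo, normalised to DMSO-only (100%) and medium-only (0%) wells.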

[2] = Quantitative High-Throughput drug screen in 47 multiple myeloma cell lines against the NCATS MIPE library collection: Karpas417_ECACC cell viability assay (AID 1918961); details: Karpas417 myeloma viability, CellTiter-Glo ATP luminescence, 48 h; viability (% of DMSO): at 45.8 µM (top of the series)
Procedure, shortened: (§1)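 We plated 500 myeloma cells per well, pinned in MIPE 4.0 compounds, and incubated for 48 hours at 37C. ATP was then quantified with CellTiter-Glo, with DMSO and media-only wells defining 100% and 0%.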

[3] = Quantitative High-Throughput drug screen in 47 multiple myeloma cell lines against the NCATS MIPE library collection: JIM3_ECACC cell viability assay (AID 1918963; further: nearly all actives have a fitted effect of over 35% in size)
Procedure, shortened: (§2)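 Primary qHTS used for cherry-picking: cells at 500/well, library compounds for 48 h (37C, 5% CO2), luminescent ATP assay.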

[4] = Quantitative High-Throughput drug screen in 47 multiple myeloma cell lines against the NCATS MIPE library collection: JJN3_DSMZ cell viability assay (AID 1918966; further: nearly all actives have a fitted effect of over 50% in size)
Procedure, shortened: (§3)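 Inhibition of cell viability is measured here. Each line was plated at 500 cells per well, treated with MIPE 4.0 drugs, kept 48 hours at 37C, then assayed for ATP content by CellTiter-Glo luminescence.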

[5] = Quantitative High-Throughput drug screen in 47 multiple myeloma cell lines against the NCATS MIPE library collection: H1112_PLB cell viability assay (AID 1918967; further: nearly all actives have a fitted effect of over 30% in size)
Procedure, shortened: as §3

[6] = Quantitative High-Throughput drug screen in 47 multiple myeloma cell lines against the NCATS MIPE library collection: Karpas25_ECACC cell viability assay (AID 1918968; further: nearly all actives have a fitted effect of over 35% in size)
Procedure, shortened: as §3

[7] = Quantitative High-Throughput drug screen in 47 multiple myeloma cell lines against the NCATS MIPE library collection: KMS27_JCRB cell viability assay (AID 1918970); further: nearly all actives have a fitted effect of over 30% in size
Procedure, shortened: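 KMS27_JCRB myeloma cells, 500 per well, exposed 48 h at 37 C, 5% CO2 to MIPE 4.0 compounds. Viability from ATP by CellTiter-Glo luminescence, normalized to DMSO (100%) and medium-only (0%) wells.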

[8] = Quantitative High-Throughput drug screen in 47 multiple myeloma cell lines against the NCATS MIPE library collection: KMS12BM_JCRB cell viability assay (AID 1918971); further: nearly all actives have a fitted effect of over 35% in size
Procedure, shortened: (§4)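 Steps: seed 500 cells per well; pin-transfer MIPE 4.0 library; incubate 48 h at 37C, 5% CO2, humidified; add CellTiter-Glo, 5 min room temperature; read luminescence.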

[9] = Quantitative High-Throughput drug screen in 47 multiple myeloma cell lines against the NCATS MIPE library collection: KMS12PE_JCRB cell viability assay (AID 1918972); further: nearly all actives have a fitted effect of over 30% in size
Procedure, shortened: as §1

[10] = Quantitative High-Throughput drug screen in 47 multiple myeloma cell lines against the NCATS MIPE library collection: KMS20_JCRB cell viability assay (AID 1918973); further: nearly all actives have a fitted effect of over 45% in size
Procedure, shortened: as §3

[11] = Quantitative High-Throughput drug screen in 47 multiple myeloma cell lines against the NCATS MIPE library collection: KMS26_JCRB cell viability assay (AID 1918975); further: nearly all actives have a fitted effect of over 45% in size
Procedure, shortened: as §4

[12] = Quantitative High-Throughput drug screen in 47 multiple myeloma cell lines against the NCATS MIPE library collection: MMM1_PLB cell viability assay (AID 1918976); further: nearly all actives have a fitted effect of over 35% in size
Procedure, shortened: (§5)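 Plated at 500 cells per well, myeloma lines received MIPE 4.0 compounds by pin tool. Following 48 h culture at 37 °C, CellTiter-Glo luminescence gave viability relative to DMSO and media-only controls.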

[13] = Quantitative High-Throughput drug screen in 47 multiple myeloma cell lines against the NCATS MIPE library collection: MOLP8_DSMZ cell viability assay (AID 1918977); further: nearly all actives have a fitted effect of over 45% in size
Procedure, shortened: as §5

[14] = Quantitative High-Throughput drug screen in 47 multiple myeloma cell lines against the NCATS MIPE library collection: NCIH929_DSMZ cell viability assay (AID 1918978); further: nearly all actives have a fitted effect of over 35% in size
Procedure, shortened: as §5

[15] = Quantitative High-Throughput drug screen in 47 multiple myeloma cell lines against the NCATS MIPE library collection: OCIMY1_PLB cell viability assay (AID 1918979); further: nearly all actives have a fitted effect of over 35% in size
Procedure, shortened: as §5

[16] = Quantitative High-Throughput drug screen in 47 multiple myeloma cell lines against the NCATS MIPE library collection: MM1S_ATCC cell viability assay (AID 1918980); further: nearly all actives have a fitted effect of over 45% in size
Procedure, shortened: as §5

[17] = Quantitative High-Throughput drug screen in 47 multiple myeloma cell lines against the NCATS MIPE library collection: KHM11_PLB cell viability assay (AID 1918962); further: nearly all actives have a fitted effect of over 35% in size
Procedure, shortened: as §2

[18] = Quantitative High-Throughput drug screen in 47 multiple myeloma cell lines against the NCATS MIPE library collection: JIM1_ECACC cell viability assay (AID 1918964)
Procedure, shortened: as §3

[19] = Quantitative High-Throughput drug screen in 47 multiple myeloma cell lines against the NCATS MIPE library collection: INA6_PLB cell viability assay (AID 1918965; further: nearly all actives have a fitted effect of over 55% in size)
Procedure, shortened: as §1

[20] = Quantitative High-Throughput drug screen in 47 multiple myeloma cell lines against the NCATS MIPE library collection: KMS21BM_JCRB cell viability assay (AID 1918974); details: ATP luminescence, 48 h; viability: at 45.8 µM (top of the series)
Procedure, shortened: as §3

Measured: Potency
Potency means the concentration at half of the fitted maximal effect.

CC1=C(O)C(=O)C=C2C1=CC=C1[C@@]2(C)CC[C@@]2(C)[C@@H]3C[C@](C)(C(=O)O)CC[C@]3(C)CC[C@]12C
active: [1] 833 nM | [2] 743 nM | [3] 662 nM | [4] 743 nM | [5] 1320 nM | [6] 833 nM | [7] 1870 nM | [8] 526 nM | [9] 1050 nM | [10] 935 nM | [11] 418 nM | [12] 1180 nM | [13] 418 nM | [14] 372 nM | [15] 833 nM | [16] 662 nM

COCC1(CO)C(=O)C2CCN1CC2 (stereo unspecified)
active: [1] 20900 nM | [2] 3720 nM | [17] 7430 nM | [3] 18700 nM | [18] 6620 nM | [19] 2960 nM | [4] 590 nM | [5] 20900 nM | [6] 3720 nM | [7] 4180 nM | [8] 7430 nM | [9] 9350 nM | [10] 296 nM | [20] 4180 nM | [11] 662 nM | [12] 5260 nM | [13] 590 nM | [14] 833 nM | [15] 2090 nM | [16] 264 nM
